The values that follow come from PubChem BioAssay (NCI).

Compounds without any hit were thinned out: in the full panel of roughly 83,000, 20% have a hit.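 Plates (96-well) were seeded with cells, treated with compound at one concentration, and incubated for 48 hours before percent growth was determined.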 Unmarked numbers belong to inactive results. Activity calls are given as the source filed them. The calls were made as follows: active = growth percent below 10; inactive = the rest.

In one assay the test system is HOP-62 NSCLC. The experiment in a line: NCI-60 one-dose screen, 48 h (100 = growth as untreated, 0 = no growth, -100 = all killed). The following applies: 10 µM unless noted.
As for `O=C1c2cc3c(cc2-c2c1c1ccc(Cl)cc1c(=O)n2CCCN1CCOCC1)OCO3`, the growth was 26.2%. The same measure, in the same setting: for `COc1ccc(-n2nc(C)c3c(Oc4ccc(NC(=O)Nc5c(Cl)cccc5Cl)cc4)ncnc32)cc1` the value was 97.7%; for `CCOc1cc2c(cc1OCC)C(c1cc(OC)c(O)cc1Cl)NCC2` (stereo not drawn), 98.1%; for `COC(=O)c1ccc(NC(=O)c2ccc(-c3cccc([N+](=O)[O-])c3)o2)cc1`, 107%.

With `COc1ccc(-c2cc(-c3ccc(Nc4ccnc5cc(Cl)ccc45)cc3)nc(N3CCOCC3)n2)cc1`, the growth was 81.6%. Still for that read-out and setting: for `O=C(COc1cccc(/C=C2\CSc3ccccc3C2=O)c1)Nc1nccs1` the value was 88.1%; for `N#C/C(=C\c1ccc(-c2ccc(Cl)c(Cl)c2)o1)c1nc(-c2ccco2)cs1`, 79.9%. The same measure, in the same setting: with `CN(C)c1ccc(N=Nc2ccc(Br)cn2)c(O)c1` the figure was 18.5%; with `C#CCOc1ccc2ncnc(Nc3cccc(CNC(=O)CCl)c3)c2c1`, 13.1% [8.25 µM]. Turning to `Cn1cc(-c2nonc2-c2c[nH]c3ccccc23)c2cccnc21`, the growth is 36.5%. For `O=CNc1ccc2c(c1)Cc1cccc(NC=O)c1-2`, the growth was 100%. Turning to `Cn1c(O)c(N=NC(=O)c2cc(-c3ccccc3)on2)c2ccccc21`, the growth is 102%. The same measure, in the same setting: with `CC1=C/C(=C(\c2ccc(N(C)C)cc2)c2ccc([N+](C)(C)C)cc2)C=CC1=[N+](C)C` the figure was 37%; with `COc1cc2c(cc1-c1c(C)noc1C)ncc1nc(C3CCCC3)n([C@H](C)COC(F)F)c12`, 32%. In the case of `Clc1ccc2c(NCCNc3nc(N4CCCCC4)nc4ccccc34)ccnc2c1`, the growth was -18.2% (active). On the same count and under the same terms, for `COc1ccc2[nH]cc(-c3noc(C(=O)c4cn(C)c5ccc(F)cc45)n3)c2c1` the value was 100%; for `O=c1cc(CSc2nnc(-c3ccc(F)cc3)o2)c2ccc3ccccc3c2o1`, 75.4%.

For `O=C1Nc2ccc(Br)cc2C12Oc1ccccc1C1CC(c3ccc(F)cc3)=NN12` (stereo not drawn), the growth was 104%.

As for `FC(F)(F)c1ccc(-c2cn3nc(-c4c[nH]c5ccc(Br)cc45)sc3n2)cc1`, the growth was 99.4%. Same read-out and setting: with `COc1cc(/C=C/c2cc(/C=C/c3ccc(O)c(OC)c3)n(-c3c(Cl)cccc3Cl)c(=O)n2)ccc1O` the figure was 50.6%; with `C=CCSSc1ncnc2c1ncn2C1OC(CO)C(O)C1O` (stereo not drawn), 19.8%; with `O=Nc1c(O)c(Cl)cc2ccccc12`, 75.1%. Same read-out and setting: for `Cc1cc2nc3[nH]c4ccccc4c3nc2cc1C` the value was 94.2%; for `COc1cc(-c2nn(C)nc2-c2cc3ccccc3s2)cc(OC)c1OC`, 32.7%; for `CC(=O)OCCC/C(=C/c1cc2ccccc2c2ccccc12)[N+](=O)[O-]`, -61.3% (active).

In a further assay the test system is NCI-H460 lung. Described as above. The following applies: 10 µM unless noted.
`COc1ccc(-c2cc(NC(=O)Nc3ccc4ncsc4c3)no2)cc1`: the growth was 99.9%. Still for that read-out and setting: with `O=[N+]([O-])c1ccccc1/C=N\NC(=S)N/N=C/c1ccccc1[N+](=O)[O-]` the figure was 10%. Same read-out and setting: with `O=C1c2cc3c(cc2-c2c1c1ccc(F)cc1c(=O)n2C[C@H](O)[C@H](O)[C@H](O)CO)OCO3` the figure was 1% (active); with `Cc1ccc2c(C(C[N+](=O)[O-])c3ccccc3F)c(-c3ccccc3)[nH]c2c1` (stereo not drawn), 20.9%; with `COc1ccc(CCNc2nc(SC)nc(-c3cccc([N+](=O)[O-])c3)c2C#N)cc1OC`, 88.5%. On the same count and under the same terms, with `O=C(CCN1C(=O)/C(=C/c2ccc(Cl)cc2)SC1=S)NCCCN1CCOCC1` the figure was 102%; with `Cc1nn(-c2cc(=O)[nH]c3ccc(Cl)cc23)c(N)c1C#N`, 101%. Consider `COC[C@H](C)n1c(C2CCOCC2)nc2cnc3cc(-c4c(C)noc4C)c(OC)cc3c21`, for which the growth is 65.2%. Same read-out and setting: for `COc1cc(C(=O)Oc2ccccc2OC(=O)c2cc(OC)c(OC)c(OC)c2)cc(OC)c1OC` the value was 114%; for `COc1ccc(/C=C\c2cc(OC)c(OC)c(OC)c2)cc1OCC(=O)Nc1ccc2nc(C)sc2c1`, 24.5%. On the same count and under the same terms, with `COc1cc2c(cc1O)CC[C@@H]1[C@@H]2CC[C@]2(C)[C@@H](OCCCN(C)C)CC[C@@H]12` the figure was -61.4% (active); with `CC(=O)Oc1ccc(Cl)cc1CN(C(C)=O)C1CCCCC1`, 114%; with `O=C(/C=C/c1cccc([N+](=O)[O-])c1)c1ccc(O)c(CN2CCN(c3cc4c(cc3F)c(=O)c(C(=O)O)cn4C3CC3)CC2)c1`, 37.1%. On the same count and under the same terms, for `O=C1c2cc3c(cc2-c2c1c1ccc(Cl)cc1c(=O)n2CCCN1CCOCC1)OCO3` the value was 18.1%; for `COc1ccc(-n2nc(C)c3c(Oc4ccc(NC(=O)Nc5c(Cl)cccc5Cl)cc4)ncnc32)cc1`, 101%; for `CCOc1cc2c(cc1OCC)C(c1cc(OC)c(O)cc1Cl)NCC2` (stereo not drawn), 98.4%. Turning to `COC(=O)c1ccc(NC(=O)c2ccc(-c3cccc([N+](=O)[O-])c3)o2)cc1`, the growth is 101%. Consider `COc1ccc(-c2cc(-c3ccc(Nc4ccnc5cc(Cl)ccc45)cc3)nc(N3CCOCC3)n2)cc1`, for which the growth is 13.3%. The same measure, in the same setting: for `O=C(COc1cccc(/C=C2\CSc3ccccc3C2=O)c1)Nc1nccs1` the value was 91.5%; for `N#C/C(=C\c1ccc(-c2ccc(Cl)c(Cl)c2)o1)c1nc(-c2ccco2)cs1`, 87.7%.

In the case of `CN(C)c1ccc(N=Nc2ccc(Br)cn2)c(O)c1`, the growth was 3.96% (active). Turning to `C#CCOc1ccc2ncnc(Nc3cccc(CNC(=O)CCl)c3)c2c1`, the growth is 61.3% [8.25 µM].

With `Cn1cc(-c2nonc2-c2c[nH]c3ccccc23)c2cccnc21`, the growth is 21.6%. On the same count and under the same terms, for `O=CNc1ccc2c(c1)Cc1cccc(NC=O)c1-2` the value was 95.8%; for `Cn1c(O)c(N=NC(=O)c2cc(-c3ccccc3)on2)c2ccccc21`, 100%; for `CC1=C/C(=C(\c2ccc(N(C)C)cc2)c2ccc([N+](C)(C)C)cc2)C=CC1=[N+](C)C`, 74.9%.

With `COc1cc2c(cc1-c1c(C)noc1C)ncc1nc(C3CCCC3)n([C@H](C)COC(F)F)c12`, the growth was 51%. Still for that read-out and setting: with `Clc1ccc2c(NCCNc3nc(N4CCCCC4)nc4ccccc34)ccnc2c1` the figure was -39.4% (active). On the same count and under the same terms, for `COc1ccc2[nH]cc(-c3noc(C(=O)c4cn(C)c5ccc(F)cc45)n3)c2c1` the value was 95.6%. The same measure, in the same setting: for `O=c1cc(CSc2nnc(-c3ccc(F)cc3)o2)c2ccc3ccccc3c2o1` the value was 101%; for `O=C1Nc2ccc(Br)cc2C12Oc1ccccc1C1CC(c3ccc(F)cc3)=NN12` (stereo not drawn), 98.5%.

For the compound `FC(F)(F)c1ccc(-c2cn3nc(-c4c[nH]c5ccc(Br)cc45)sc3n2)cc1`, the growth is 100%. Take `COc1cc(/C=C/c2cc(/C=C/c3ccc(O)c(OC)c3)n(-c3c(Cl)cccc3Cl)c(=O)n2)ccc1O`: the growth was 70.8%. Still for that read-out and setting: for `C=CCSSc1ncnc2c1ncn2C1OC(CO)C(O)C1O` (stereo not drawn) the value was 43.3%; for `O=Nc1c(O)c(Cl)cc2ccccc12`, 90.3%; for `Cc1cc2nc3[nH]c4ccccc4c3nc2cc1C`, 93.8%.

Turning to `COc1cc(-c2nn(C)nc2-c2cc3ccccc3s2)cc(OC)c1OC`, the growth was 13%. On the same count and under the same terms, for `CC(=O)OCCC/C(=C/c1cc2ccccc2c2ccccc12)[N+](=O)[O-]` the value was -18.5% (active).
